Screening data (PubChem)
aSyn 5UTR act = Activators via SNCA 5'UTR binding, MLPCN | alpha-synuclein 5'UTR reporter, activators screen | activity score, % (tested at 7.5 µM), hits read low | hit rate 7.1% among 300,000; in the data active = activity score below about -60%
Starred values were filed as active, the others as inactive. Not all results are given here.

Screening Cc1ccccc1Nc1c(-c2ccc(N3CCOCC3)cc2)nc2cnccn12 returned aSyn 5UTR act -67*.
Screening c1ccc(SCc2cc(-c3ccccc3)no2)cc1 returned aSyn 5UTR act -143*.
For C#CCn1cnc2c(cnn2-c2ccc(C)c(C)c2)c1=O the results were aSyn 5UTR act -107*.
`CCN(CC)c1ccc(/C=C/C(=O)C2C(=O)C=C(C)OC2=O)cc1` (configuration not stated) gave aSyn 5UTR act -240*.
CC1(C)OC(=CC=Nc2ccc(Cl)cc2)OC1(C)C was read as aSyn 5UTR act 103.
Screening CC(=O)Nc1cccc(-c2nnc(-c3ccccc3)o2)c1 returned aSyn 5UTR act -150*.
`Cc1nc(N)sc1-c1csc(Nc2cccc(O)c2)n1` gave aSyn 5UTR act -79*.
Screening COc1ccc(NC(=O)c2cc3c(-c4ccc(OC)c(OC)c4)nn(C)c3s2)cc1OC returned aSyn 5UTR act -70*.
`Cc1ccc(NC(=O)c2c(Cl)nc3ccccn23)cc1` gave aSyn 5UTR act -153*.
c1cnc2c(OCc3nc4ccccc4[nH]3)cccc2c1 was read as aSyn 5UTR act -293*.
Screening CNc1ccc(/C=C(\C#N)c2ccccn2)cc1[N+](=O)[O-] returned aSyn 5UTR act -157*.
Cc1ccc(NC(=S)Nc2cccc3ccccc23)cc1 was read as aSyn 5UTR act -65*.
Cc1ccc(N2C(=O)[C@@H]3Cc4ccccc4CN3C2=O)cc1 was read as aSyn 5UTR act -71*.
O=C(CNS(=O)(=O)c1cccs1)N1CCc2ccccc2C1 was read as aSyn 5UTR act -72*.
For COc1ccccc1/C=C/C(=O)NC(=S)NC(C)C the results were aSyn 5UTR act -93*.
For Nc1nc(Nc2ccccc2)nc(N2CCCC2)c1[N+](=O)[O-] the results were aSyn 5UTR act -81*.
Screening CC1(C)CC(=O)C=C(c2ccc3[nH]ccc3c2)C1 returned aSyn 5UTR act -65*.
`CCOC(=O)N/N=C\c1ccccc1OC/C=C/c1ccccc1` gave aSyn 5UTR act -95*.
Cc1nc2ccccn2c1C(=O)N=Nc1c(O)[nH]c2ccccc12 was read as aSyn 5UTR act -103*.
`Cc1ccccc1OCC(=O)Nc1cccc(C(=O)O)c1` gave aSyn 5UTR act 105.
CCOC(=O)/C(C#N)=C/Nc1ccccc1OC was read as aSyn 5UTR act -122*.
Screening Cc1[nH]n(-c2ccccc2)c(=O)c1N=Nc1ccccc1 returned aSyn 5UTR act -182*.
Screening CCCC(=O)Nc1ccc2oc(-c3ccc(OC)c(Br)c3)nc2c1 returned aSyn 5UTR act -118*.
`Cc1ccc(-c2nc3cc(C)ccc3o2)cc1` gave aSyn 5UTR act 73.
`O=C(Nc1nccs1)c1cncc(Br)c1` gave aSyn 5UTR act -145*.
Screening O=C(N/N=C/c1cccs1)c1[nH]ncc1Br returned aSyn 5UTR act -95*.
For COc1ccc(OCCOc2ccc(C)nc2[N+](=O)[O-])cc1 the results were aSyn 5UTR act -106*.
`O=C(/C=C/c1ccc(OCc2ccccc2)c(OCc2ccccc2)c1)c1cccnc1` gave aSyn 5UTR act -62*.
CNc1cccc2c1C(=O)c1ccccc1C2=O was read as aSyn 5UTR act -119*.
`COC(=O)/C(=C/Nc1cccc2ccccc12)[N+](=O)[O-]` gave aSyn 5UTR act -68*.
Screening CCc1nonc1NC(=O)c1oc2cc(Br)ccc2c1C returned aSyn 5UTR act -113*.
For c1ccc(CCSc2nccn2-c2ccccc2)cc1 the results were aSyn 5UTR act -121*.
`Cc1c(C(=O)N(C)c2ccc(Cl)cc2)cnn1-c1ccccc1` gave aSyn 5UTR act -64*.
For COc1ccc(OC(=O)c2ccc(Cl)cc2)c(C(C)=O)c1 the results were aSyn 5UTR act -78*.
Screening S=C(Nc1ccccc1)N1N=CCC1c1ccccc1 (configuration not stated) returned aSyn 5UTR act -153*.
O=C(Nc1cccc(Cl)c1)c1ccc2c(=O)n3c(nc2c1)CCCCC3 was read as aSyn 5UTR act -217*.
Cc1ccc(C(=O)N/N=C\c2ccc(-c3ccc(Cl)c(Cl)c3)o2)cn1 was read as aSyn 5UTR act -66*.
`CCSc1nnc2nc3[nH]c4c(C)cccc4c3nn12` gave aSyn 5UTR act -147*.
`COC(=O)c1cc(C(=O)Nc2nc3ccccc3[nH]2)cc([N+](=O)[O-])c1` gave aSyn 5UTR act -162*.
For Cc1nc2sc(C(=O)Nc3ccccc3)c(N)c2c(C)c1[N+](=O)[O-] the results were aSyn 5UTR act -79*.
Screening O=C(NC(Nc1nc2ccc([N+](=O)[O-])cc2s1)(C(F)(F)F)C(F)(F)F)c1ccccc1Cl returned aSyn 5UTR act 86.
`Cc1ccccc1NC(=O)C(=O)Nc1ccccc1C` gave aSyn 5UTR act -143*.
For Cc1ccc(C(=O)Nc2ccc(N3CCOCC3)nc2)cc1 the results were aSyn 5UTR act -71*.
For Cc1ccc(NC(=O)C2C3/C=C\CCCCC32)cc1 (configuration not stated) the results were aSyn 5UTR act -83*.
For O=C(NCc1ccco1)Nc1ccc(Br)cc1 the results were aSyn 5UTR act -119*.
Screening CC1CCc2onc(C(=O)NCc3ccco3)c2C1 (configuration not stated) returned aSyn 5UTR act -64*.
